Hits are enriched below; roughly 17% of the tested compounds scored in any of these assays.
DT40 TDP1 no CPT – qHTS for Inhibitors of human tyrosyl-DNA phosphodiesterase 1 (TDP1): qHTS in cells in absence of CPT. DT40 Tdp1-/- hTDP1 cells, no CPT, ATP luminescence, 48 h. Potency, µM (series often up to 46.2 µM), most hits filed as inhibitors. 15% of 420,000 active. AID 686978, 2013; note: nearly all actives have a fitted effect of over 55% in size
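DT40 Tdp1-/-;hTDP1 cells, no CPT (DMSO vehicle only), 400 cells/well; compounds pin-transferred; ≥48 hr, 37 °C; CellTiter-Glo 30 min RT dark, luminescence read.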
TDP1 inh – inhibitors of human tyrosyl-DNA phosphodiesterase TDP1; 0.28% of 350,000 active; Q9NUW8; recombinant TDP1, AlphaScreen DNA substrate cleavage; Potency, µM (doses to about 130 µM), hits mostly inhibitors; note: nearly all actives have a fitted effect of over 40% in size
Target sequence (Q9NUW8 whole entry, looked up): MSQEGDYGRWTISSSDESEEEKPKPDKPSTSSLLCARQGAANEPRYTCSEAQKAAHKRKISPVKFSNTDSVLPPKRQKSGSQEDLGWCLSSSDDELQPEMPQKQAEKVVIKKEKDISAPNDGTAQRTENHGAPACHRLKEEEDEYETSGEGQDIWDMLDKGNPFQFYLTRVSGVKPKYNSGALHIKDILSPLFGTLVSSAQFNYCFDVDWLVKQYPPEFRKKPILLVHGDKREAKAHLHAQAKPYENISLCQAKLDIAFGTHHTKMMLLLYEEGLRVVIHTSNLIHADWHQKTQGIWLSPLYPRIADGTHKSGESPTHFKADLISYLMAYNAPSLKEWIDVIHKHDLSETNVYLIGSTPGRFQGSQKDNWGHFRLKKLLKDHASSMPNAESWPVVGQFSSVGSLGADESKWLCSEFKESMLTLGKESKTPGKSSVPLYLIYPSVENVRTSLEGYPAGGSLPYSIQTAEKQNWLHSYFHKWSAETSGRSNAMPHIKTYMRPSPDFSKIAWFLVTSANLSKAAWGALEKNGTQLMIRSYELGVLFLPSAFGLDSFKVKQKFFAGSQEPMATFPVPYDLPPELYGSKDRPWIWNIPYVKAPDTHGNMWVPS
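Recombinant E. coli-expressed Tdp1 (1 nM) preincubated with compound 15 min at RT, then 5'-biotin/3'-phosphotyrosine-FITC DNA substrate (15 nM) added for 5 min. AlphaScreen beads (10 ug/ml) added, 10 min RT; tyrosine-FITC cleavage read as signal loss.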
ClpP mod – qHTS Assay for Activators of ClpP | purified B. subtilis ClpP, FRET peptide cleavage, 20 min | Potency, µM (doses to about 57.5 µM) | 1.9% of 340,000 active; active = well fitted falling curve with a large enough effect; inconclusive = small, poorly fitted or top-dose-only effect; inactive = no such curve, though single readings can be large or run the other way; note: the source files actives as falling curves though it sought activators and does not explain the sign; nearly all actives have a fitted effect of over 65% in size
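ClpP 10 microg/mL final, pH 8 Tris/KCl buffer with BSA, glycerol, Tween-20; compound pinned in; FRET-FV substrate; RT 20 min; Ex320/Em430; ΔFRET vs ADEP 5.8 microM, DMSO, no enzyme.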
TDP1 cell CPT – growth inhibition of DT40 Tdp1-/-;hTDP1 cells with camptothecin (screen for TDP1 inhibitors) | chicken DT40 Tdp1-/-;hTDP1 cells + 20 nM CPT, ATP luminescence, 48 h | Potency, µM (doses to about 46.2 µM), most hits filed as inhibitors | 12% of 420,000 active | AID 686979; note: nearly all actives have a fitted effect of over 55% in size
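Chicken DT40 Tdp1-/- cells stably complemented with human TDP1 were seeded at 400 cells/well in medium containing 20 nM camptothecin, exposed to pin-transferred compounds, and grown at 37 °C for at least 48 hr. Viability was read as ATP luminescence.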
Numbers stand for hits; n = inactive; u = inconclusive; x = no result shown; [ ] = another dose, or the depositor's remark. Unless noted, calls come from the whole dose curve; as a rule, active = well fitted curve in the direction sought with a large enough effect; inconclusive = small, poorly fitted or top-dose-only effect, or another doubt; inactive = no such curve, though single readings can be large; an effect the other way counts as inactive or inconclusive.

SMILES	DT40 TDP1 no CPT	TDP1 inh	ClpP mod	TDP1 cell CPT
c1ccc(-n2ncc3c(NCc4ccccn4)ncnc32)cc1	n	n	12.6µM	n
Cc1c(Cl)cccc1NC(=O)C1CCCN(c2nnc(-n3c(C)ccc3C)s2)C1 (stereo unspecified)	16µM	n	n	u
c1ccc(CSc2nnc(-c3cccs3)o2)cc1	u	n	n	n
CC1CCN(S(=O)(=O)c2ccc3nc(Nc4ccc(C#N)cc4)ccc3c2)CC1	21µM	n	n	u
COc1ccc(Cl)cc1NC(=O)CSc1cn(CC(=O)N2CCCCC2)c2ccccc12	21µM	n	n	21µM
COc1ccc(Br)cc1C(=O)Nc1ccc(-c2nc3cc(Cl)ccc3o2)cc1	n	n[12.3 µM]	n	n
O=C(O)c1cc(O)c2c(c1)[C@@H]([C@H]1c3cc(C(=O)O)cc(O)c3C(=O)c3c(O[C@@H]4O[C@H](CO)[C@@H](O)[C@H](O)[C@H]4O)cccc31)c1cccc(O[C@@H]3O[C@H](CO)[C@@H](O)[C@H](O)[C@H]3O)c1C2=O	u	x	n	6.5µM
Cc1ccc(-n2ncc3c(SCC(=O)Nc4cc(C)on4)ncnc32)c(C)c1	n	n	n	n
CCCCC(C(=O)NC1CCCC1)N(Cc1ccco1)C(=O)Cn1nnc(-c2ccc(F)cc2)n1 (stereo unspecified)	23µM	n	n	23µM
O=C(c1ccco1)N1N=C(c2ccccc2)CC1c1ccc2nccnc2c1 (stereo unspecified)	u	n	n	u
c1ccc2c(c1)OCCOCCOCCOCCOc1ccccc1OCCOCCOCCO2	18.4µM	n	n	14.6µM
COc1ccc(OC)c(CNC(=O)c2cc3cc4ccc(OC)cc4nc3o2)c1	n	n	n	n
CC1(C(=O)Nc2ccc3c(c2)OCCO3)CN(S(C)(=O)=O)CC(=O)N1CCCn1ccnc1 (stereo unspecified)	n	x	n	n
O=C(C[n+]1ccc(/C=C/c2ccccc2)cc1)c1ccc2c(c1)OCCO2	9.2µM	x	x	u
CC(O)(c1ccccc1)c1nc(/C=C/c2ccccc2)cs1 (stereo unspecified)	u	x	n	u
Cn1cc(CNC2CCN(c3cccc(NC(=O)c4cccnc4)c3)CC2)cn1	n	x	x	n[9.04 µM]
NC(=O)c1ccc[n+](CC(=O)c2cccc([N+](=O)[O-])c2)c1	n	x	n	n
Cc1ccc2[nH]c(=O)c3cc(C(=O)N(C)c4ccc(C)c(C)c4)sc3c2c1	10µM	n	n	10µM
COc1ccc(Cl)cc1NC(=O)c1cc(C)nc2c1c(C)nn2-c1ccccc1	u	n	n	u
COc1ccc(C(C(=O)NC2CCCCC2)N(C(=O)c2cccs2)c2ccc3c(c2)OCO3)cc1 (stereo unspecified)	u	n	n	u
Cc1ccccc1-n1c(-c2ccc(Cl)cc2)cnc1SCC(=O)NC1CCS(=O)(=O)C1 (stereo unspecified)	u	n	n	u
CC(C)c1ccccc1OCC(O)CN1CCN(S(=O)(=O)c2ccc([N+](=O)[O-])cc2)CC1 (stereo unspecified)	8.2µM	x	n	u
CC(C)(C)C(=O)Cn1ncc(Br)c(Br)c1=O	1.8µM	n	n	4.6µM
CCC1CSC(Nc2ccc(C(=O)/C=C/c3ccc(Oc4ccccc4)cc3)cc2)=N1 (stereo unspecified)	16µM	n	n	23µM
Cc1cccc(-c2ccc3[nH]c4c(c3c2)CCN2C[C@H]3[C@H](C)ON(C)[C@H]3C[C@@H]42)c1	15µM	x	n	u
SMILES	DT40 TDP1 no CPT	TDP1 inh	ClpP mod	TDP1 cell CPT
Cc1ccc(NC(=O)Cn2nnc(-c3ccccc3NC(=O)c3cccs3)n2)cc1	0.82µM	n	n	0.651µM
COc1ccc(Nc2ncc(C(=O)N3CCN(c4ccc(F)cc4)CC3)c3ccccc23)cc1	5.2µM	n	n	23µM
COc1ccc(C(C)(O)c2nc(-c3cccc(C(F)(F)F)c3)cs2)cc1 (stereo unspecified)	18.4µM	x	n	25.9µM
Cc1ccc(S(=O)(=O)N2CCN(C(C)C(=O)Nc3ccccc3-c3ccccc3)CC2)cc1 (stereo unspecified)	16µM	n	n	u
C[C@H]1CN=C(N(C)C)N1CCCC1CCCC1	11.6µM	n	n	16.4µM
COc1c(Cl)cc(C(=O)Nc2cc(-c3nc4ccccc4[nH]3)ccc2C)cc1Cl	u	n[2.28 µM]	n	u
CCOc1ccc(N2C(=O)C3C(c4ccccc4)=NN(c4ccccc4)C3C2=O)cc1 (stereo unspecified)	n	u	11µM	n
CCOc1ccc(OCCC(=O)OCC(=O)NCc2ccccc2)cc1	n	n	n	n
COc1ccc(CC(NC(C)=O)C(=O)NC2CCN(C(=O)C3CCCCC3)CC2)cc1OC (stereo unspecified)	n	x	n	n
Cc1ccc(C)c(NC(=O)CC2Sc3ccccc3NC2=O)c1 (stereo unspecified)	n	x	n	n
CCc1cccc(NC(=O)c2cc3c(=O)n(Cc4ccc(OC)cc4)ccc3nc2C)c1	14.6µM	n	n	u
Cc1nn(Cc2ccc(Cl)cc2Cl)c(C)c1NC(=O)NC12CC3CC(CC(C3)C1)C2	18µM	n	n	21µM
Fc1ccc(-n2nnc(-c3ccccc3)n2)cc1	n	x	n	n
Fc1ccc(/C=N/NC(=S)Nc2ccc(Cl)cc2)cc1F	23µM	n	n	u
COc1ccc(Cn2c(-c3ccco3)nc3oc4ccccc4c(=O)c3c2=O)cc1	n	n	n	n
CCc1nc2ccc(C(=O)N(CC)CCN(C)C)cn2c1N(C)Cc1nccs1	n	x	n	n
C[C@@H]1CN([C@H](C)CO)C(=O)Cc2cc(NC(=O)Nc3ccccc3)ccc2O[C@@H]1CN(C)C(=O)Nc1ccc2c(c1)OCO2	n	n	n	n
COc1ccc(-c2nn3c(-c4ccccn4)nnc3s2)cc1OC	n	n	u	u
CCN(Cc1ccccc1)C(=O)c1ccc(NC(=O)c2ccc(OC)cc2)cc1	u	n	n	u
Cc1cc(Sc2ncnc(N)c2[N+](=O)[O-])ncn1	0.92µM	x	n	0.29µM
O=C(O)CCN(CCC(=O)O)c1ccc(/C=C/c2ccnc3ccccc23)cc1	n	x	n	n
O=C(O)c1cc([N+](=O)[O-])ccc1N1CCCCC1	n	n	n	n
Cc1ccccc1-n1c(-c2ccncc2)n[nH]c1=S	n	x	n	n
COc1cccc(CNC(=O)C2CCC(CNS(=O)(=O)c3ccc(Br)s3)CC2)c1 (stereo unspecified)	u	n	n	23µM
CCOC(=O)CSc1nsc(SCC(=O)OCC)c1C#N	n	n	n	n
Cc1ccc(S(=O)(=O)NCCC(=O)N2CCC(Cc3ccccc3)CC2)cc1	20.6µM	x	n	14.6µM
COc1cccc(/C=N/Nc2nccnc2Cl)c1O	4.61µM	n	x	3.26µM
COCCNC(=O)C1(C)CCCN(CCOc2ccc(Cl)cc2)C1 (stereo unspecified)	15µM	x	n	u
Cc1ccc(-c2c3c(=O)n(C)c(=O)n(C)c3cn2Cc2ccccc2)cc1	u	n	n	u

Screens: PubChem BioAssay, National Center for Advancing Translational Sciences (NCATS)
